# This is a sample that favours compounds with a hit; in the whole collection about 1.2% have one here.
# Luc counter – counter-screen: inhibitors of Kinase-Glo firefly luciferase. Q27757. Kinase-Glo luciferase, ATP luminescence, 8 min. Potency, µM (top dose mostly 38.3 µM), for the others: at the top dose activity change, negative = inhibition, most hits filed as inhibitors. 200,000 tested, 0.28% active. AID 1379; active = well fitted inhibition curve with a large enough effect; inconclusive = small, poorly fitted or top-dose-only effect; also: potency is read from the fitted curve at half-maximal effect; nearly all actives have a fitted effect of over 60% in size
#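 Compounds were added to a substrate mix at pH 7.2 (50 mM imidazole, 10 uM ATP, within the enzyme's linear range), followed by Kinase-Glo detection reagent; luminescence was measured after 8 minutes at ambient temperature.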
# KCNH2 3.1 inh – KCNH2 3.1 (human) potassium channel inhibition; AID 720553; 340,000 tested, 0.95% active; U2OS KCNH2 3.1, thallium flux FluxOr; active compounds read low; activity change, % (tested at about 1.8 µM);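 active = maximum activity change below -70%; inconclusive = maximum activity change from -70% to -50%; inactive = maximum activity change above -50%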;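 also: thallium influx rate constant from kinetic fluorescence after stimulation buffer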
#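 FluxOr-based Tl+ influx in U2OS cells transduced with KCNH2 3.1 virus; rate constants normalized to DMSO controls.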
# hERG WT inh – blocks the wildtype human KCNH2 potassium channel; Q12809; U2OS, BacMam KCNH2, thallium flux FluxOr; active compounds read low; activity change, % at 1.84 µM; 340,000 tested, 0.37% active;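 active = maximum activity change below -70%; inconclusive = maximum activity change between -70% and -50%; inactive = maximum activity change above -50%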
# Target sequence (Q12809 whole entry, looked up): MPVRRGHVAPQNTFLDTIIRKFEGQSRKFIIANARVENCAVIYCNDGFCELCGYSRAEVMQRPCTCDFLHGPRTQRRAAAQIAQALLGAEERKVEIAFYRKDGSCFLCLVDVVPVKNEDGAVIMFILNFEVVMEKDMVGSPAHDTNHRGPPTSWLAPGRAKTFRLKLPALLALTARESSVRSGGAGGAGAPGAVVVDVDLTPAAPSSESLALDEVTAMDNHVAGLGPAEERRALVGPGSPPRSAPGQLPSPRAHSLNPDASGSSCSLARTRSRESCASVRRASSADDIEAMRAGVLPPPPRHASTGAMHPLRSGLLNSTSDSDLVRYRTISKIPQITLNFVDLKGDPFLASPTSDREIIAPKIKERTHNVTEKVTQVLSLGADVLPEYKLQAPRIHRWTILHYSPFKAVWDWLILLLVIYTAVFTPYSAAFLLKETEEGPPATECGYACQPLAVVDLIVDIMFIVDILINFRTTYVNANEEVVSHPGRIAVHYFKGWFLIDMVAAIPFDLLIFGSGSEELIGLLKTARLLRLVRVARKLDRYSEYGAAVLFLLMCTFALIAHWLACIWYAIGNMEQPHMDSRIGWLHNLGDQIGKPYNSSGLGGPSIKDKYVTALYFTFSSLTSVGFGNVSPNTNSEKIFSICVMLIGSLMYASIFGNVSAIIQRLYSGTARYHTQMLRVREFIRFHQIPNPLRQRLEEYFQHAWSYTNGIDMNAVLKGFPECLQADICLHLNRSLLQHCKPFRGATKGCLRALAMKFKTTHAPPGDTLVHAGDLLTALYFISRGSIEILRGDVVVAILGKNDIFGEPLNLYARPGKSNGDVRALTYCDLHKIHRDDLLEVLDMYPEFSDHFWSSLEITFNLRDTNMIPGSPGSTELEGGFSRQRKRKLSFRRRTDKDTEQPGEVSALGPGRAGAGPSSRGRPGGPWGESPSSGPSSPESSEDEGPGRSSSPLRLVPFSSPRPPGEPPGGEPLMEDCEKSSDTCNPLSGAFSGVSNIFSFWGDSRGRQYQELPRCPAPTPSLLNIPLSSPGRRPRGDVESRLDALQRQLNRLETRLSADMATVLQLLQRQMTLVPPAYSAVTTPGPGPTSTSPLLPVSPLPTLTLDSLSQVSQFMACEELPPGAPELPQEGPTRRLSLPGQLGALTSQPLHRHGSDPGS
#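 U2OS cells were transduced with wild-type KCNH2 virus (2.03 x 10^8 / mL) for 4 h at room temperature, then cultured overnight at 37 C. Thallium flux was read with FluxOr dye. Rate constants were normalized to DMSO controls.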
# The depositor's hits bear a star; ? = inconclusive; . = no result shown; + = active, no number; [ ] = another dose, or the depositor's remark. % is scaled to controls: 0 for no effect and ±100 for the full control effect.
SMILES,Luc counter,KCNH2 3.1 inh,hERG WT inh
O=C(Nc1ccc(Cl)cc1)OCCN1CCN(Cc2ccccc2)CCC1=O,1.3%[39.9 µM],.,.
COc1ccc(CCNC(=O)C2CCN(C(=O)c3ccc(Cl)cc3)CC2)cc1OC,.,-12.9,0.2
CCN(Cc1ccc(OC)c(COC)c1)CC1CCCN(CCc2cccc(F)c2)C1 (configuration not stated),.,-71.9*,49.9
O=S(=O)(c1cccc(-n2cnnn2)c1)N1CCOCC1,-2.4%,3.5,-12.4
COc1ccc(CN2CCCN(S(=O)(=O)c3ccc(Br)cc3)CC2)cc1,.,-101.6*,-126.0*
CCOC(=O)c1sc(N(Cc2ccccc2)C(=O)COC(=O)c2cnccn2)nc1C,-0.9%,-91.5*,-6.9
CC(C)(C)Nc1nc(Cl)nc(NC2CCCCC2)n1,.,3.3,-5.7
O=[N+]([O-])c1ccc(NC2CCN(Cc3ccccc3)CC2)c([N+](=O)[O-])c1,3.4%,-96.5*,-74.2*
O=c1oc2ccccc2cc1-c1nc2c(s1)CCc1ccccc1-2,-2.9%,-27.8,-4.3
CSc1nc2c([nH]1)c(=S)n(C)c(=O)n2C,.,-6.3,-7.2
O=C(CSc1nnc(-c2cccc(Br)c2)o1)NCC1CCCO1 (configuration not stated),.,-174.1*,-218.5*
Cc1cc(NC(=O)COC(=O)CC2CCCC2)c([N+](=O)[O-])cc1C,.,-72.3*,-12.7
NC(=O)N/N=C1\CC[C@H](O)C[C@@H]1CC(=O)O,-2.7%[7.66 µM],.,.
COc1ccc(-c2nc(CN3CCN(C(=O)c4ccco4)CC3)c(C)o2)c(F)c1,.,13.0,0.7
Cc1ccc(NS(=O)(=O)c2cccc(C(=O)NCCCN3CCCC3=O)c2)cc1,.,24.7,4.1
CO[C@]1(NC(=O)[C@H](C(=O)O)c2ccc(O)cc2)C(=O)N2C(C(=O)O)=C(CSc3nnnn3C)CO[C@H]21,1.0%[17.1 µM],.,.
CC(C)C[C@H](N)CSSC[C@@H](N)CC(C)C,-0.5%,.,.
COc1ccc(Cl)cc1NC(=O)CN1CCN(S(=O)(=O)c2ccc(F)cc2)CC1,.,-7.8,26.5
Cc1cc(C)nc(N/N=C/c2ccccc2)n1,2.9%,5.1,-7.4
O=C(Cn1cnc2c(OCc3ccccc3)ncnc21)NCC1CCCO1 (configuration not stated),.,2.8,5.9
CN1C[C@@H]2[C@@H]3C(=O)N(C)C(=O)[C@@H]3[C@](C)(C1=O)N2C(=O)c1ccc(Br)cc1,.,8.1,14.3
COc1ccc(CNCC(O)(c2ccccc2)c2ccc(F)cc2)cc1 (configuration not stated),.,-75.2*,11.4
Cc1ccc([C@H]2C[C@H](n3cc(-c4ccc(F)cc4)nn3)[C@@H](O)CN2C(=O)C2CCCCC2)cc1,.,-2.8,13.3
O=c1oc2cc(O)ccc2cc1-c1nc2c(s1)CCc1ccccc1-2,-0.9%,-31.8,-157.3*
COC(CNC(=O)c1c[nH]c2ccc(S(=O)(=O)N(C)c3ccc(F)cc3)cc2c1=O)OC,.,5.6,29.8
SMILES,Luc counter,KCNH2 3.1 inh,hERG WT inh
COc1cc(NS(=O)(=O)c2ccc3c(c2)oc(=O)n3C)cc(OC)c1OC,-1.1%,0.4,-7.4
CCCCCc1cc(=O)oc2c(C(CCN3CCCC3)c3ccc(N(C)C)cc3)c(OC)cc(OC)c12 (configuration not stated),.,-8.4,-5.8
CS(=O)(=O)N1CCCC(C(=O)Nc2ccc(F)c(F)c2)C1 (configuration not stated),.,-7.6,6.4
CCN(CC(=O)Nc1ccc(OC)cc1)C(=O)CCS(=O)(=O)c1ccc(C)cc1,.,-12.7,-8.4
COc1ccc(S(=O)(=O)NCc2cccnc2)c(Cl)c1Cl,.,7.5,1.6
COc1ccc(NC(=O)C(c2ccccc2)N2CCN(c3ccccn3)CC2)cc1Cl (configuration not stated),2.6%,-109.0*,15.3
CC(C)Oc1ccc2c(=O)c(-c3ccccc3)coc2c1,-5.2%,-4.5,-0.9
Cc1ccc(Nc2nc(Cl)nc(NC3CCCCC3)n2)cc1,.,-93.1*,0.9
Cc1ccc(-c2cc(C(=O)N(C)CC(=O)Nc3ccccc3Br)c3ccccc3n2)o1,.,-3.2,3.6
CCN(C(=O)Cn1cc(C(F)(F)F)ccc1=O)C1CCS(=O)(=O)C1 (configuration not stated),.,8.3,-6.2
O=C(Cc1ccc(NC(=O)C2CCN(C(=O)C3CCCCC3)CC2)cc1)Nc1ccc(C(=O)N2CCOCC2)cc1,.,-24.0,-3.9
C/C=C/c1ccc(OCC(=O)O)c(OC)c1,.,-3.5,4.4
CCOC(=O)C1(Cc2cccc(OC)c2)CCCN(C(=O)CNC(C)=O)C1 (configuration not stated),.,8.8,2.2
COc1ccc(Cl)cc1NC(=O)c1ccc2c(SCC(=O)O)c3c(nc2c1)CCCC3,.,-2.1,-21.7
N#Cc1cc(-c2ccc(Cl)cc2)cnc1Sc1ccccc1,-1.2%,-78.9*,8.2
CCCCCc1cc(=O)oc2c(C(CCN3CCCC(C)C3)c3ccc(OC)cc3)c(OC)cc(OC)c12 (configuration not stated),.,-91.4*,-114.7*
N#C/C(=C\c1ccc(-c2ccccc2[N+](=O)[O-])o1)C(=O)N1CCOCC1,1.7%,-79.3*,-0.3
CN1CCN(Cc2ccc(Sc3ccc(Cl)cc3)c([N+](=O)[O-])c2)CC1,4.2%,-89.6*,-95.9*
CC(C)c1nnc(NC(=O)CC(C)c2ccccc2)s1 (configuration not stated),.,-13.5,-13.9
Cc1ccc(-c2csc(NC(=O)c3ccc4c(=O)n5c(nc4c3)CCCCC5)n2)cc1,.,-10.3,-76.6*
Cc1cccc(NC(=O)NC2CCCc3ccccc32)c1 (configuration not stated),.,-6.1,-0.2
CC(C)N(C)C1CCN(C(=O)Nc2ccc(Cl)cc2)CC1,-4.5%,-198.1*,17.7
Cc1nc(Cl)nc(N(C)c2ccccc2)c1[N+](=O)[O-],.,11.8,1.1
Cc1cccc(NC(=O)c2sc(NC(=O)c3ccco3)c(C#N)c2C)c1C,9.2%,-83.0*,6.8
O=C(CCC1CCCC1)NNC(=O)COc1ccc(Br)cc1,.,-16.7,-2.0
SMILES,Luc counter,KCNH2 3.1 inh,hERG WT inh
NS(=O)(=O)c1ccc(NC(=O)CN2CCN(S(=O)(=O)/C=C/c3ccccc3)CC2)cc1,.,-3.2,17.6
C=CCC1(CC=C)CCCN1C(=O)c1cc(COc2ccc(C)nc2)on1,.,14.0,2.6
Cc1nn(CC(=O)N2CCc3ccccc32)c(C)c1S(=O)(=O)NC(C)(C)C,.,-21.4,-282.9*
Cn1c(SCC(=O)Nc2cccc(F)c2)nnc1-c1cccnc1,-0.2%,4.0,1.9
O=Cc1cccn1Cc1ccc(Cl)cc1Cl,-1.6%,?,0.9
COc1ccccc1NC(=O)CN1CCN(CC(=O)Nc2ccc(F)cc2)CC1,2.1%,?,-36.2
